This note sets out measurements from PubChem BioAssay (Tox21).

Values joined by “and” are separate entries in the source; they are usually repeats but may differ in a detail not shown here. Identical values can stand only once. Results filed as inconclusive are left out. The source holds several records for some structures; these can differ, active in one and inactive in another. Active and inactive are the calls of the source. The call rests on the fitted dose curve; in most records, active means well fitted curve in the direction sought with a large enough effect in the repeat runs; inconclusive means weak or mixed curves; inactive means no such curve, though single readings can be large; an effect the other way counts as inactive or inconclusive.

Assay [1] can be described thus: A CellTox Green Cytotoxicity Assay to monitor cytotoxicity in HEK293 cells - 40 hour (AID 1224871). Further: nearly all actives have a fitted effect of over 45% in size. The essentials: (§1)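 Tox21 screen in HEK293: membrane-impermeant cyanine dye fluoresces on binding dead-cell DNA; compound pinned 5 h post-seeding, plates held at 37 C, signal read repeatedly through 40 h.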
Assay [2] is described as follows: qHTS RealTime-Glo MT Cell Viability Assay in HEK293 cells - 16 hour (AID 1224872). Further: top concentration of the series differs between compounds; nearly all actives have a fitted effect of over 50% in size. The essentials: (§2)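 Homogeneous bioluminescent viability format in HEK293 cells (600 cells/well). Following 5 h at 37 C/5% CO2, 23 nL compound was pintooled; the signal was measured repeatedly during 40 h incubation.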
Background: qHTS replaces the single test concentration by a dilution series.

Assay [3] in a line: qHTS RealTime-Glo MT Cell Viability Assay in HepG2 cells - 8 hour (AID 1224873). Further: nearly all actives have a fitted effect of over 55% in size. In a few lines: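 Real-time viability: cells seeded at 600 per well together with NanoLuc and cell-permeant prosubstrate, compounds added after 5 h incubation. Luminescence tracked at 0, 8, 16, 24, 32 and 40 h of exposure.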
Assay [4] can be described thus: qHTS RealTime-Glo MT Cell Viability Assay in HEK293 cells - 40 hour (AID 1224874). Further: nearly all actives have a fitted effect of over 50% in size. Further: potency means the concentration at half of the fitted maximal effect. Conditions: RealTime-Glo luminescence; max response: stronger effect = lower value. In a few lines: (§3)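 HEK293 + NanoLuc + prosubstrate, 600 cells/well; 5 h, 37 C/5% CO2; compound 23 nL in DMSO by pintool; 37 C; luminescence read at 0, 8, 16, 24, 32 and 40 h time points.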
Assay [5] can be described thus: A CellTox Green Cytotoxicity Assay to monitor cytotoxicity in HEK293 cells - 24 hour (AID 1224875). Further: series mostly up to about 77 µM; nearly all actives have a fitted effect of over 45% in size. The essentials: as §1
The nature of assay [6]: A CellTox Green Cytotoxicity Assay to monitor cytotoxicity in HepG2 cells - 16 hour (AID 1224876). Further: nearly all actives have a fitted effect of over 45% in size. Further: potency means the concentration at half of the fitted maximal effect. In a few lines:
(§4)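 Measurements at 0, 8, 16, 24, 32 and 40 h of treatment captured CellTox Green fluorescence in HepG2 cells that had been co-plated with reagent and preincubated 5 h at 37 C/5% CO2.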

Assay [7] is described as follows: qHTS RealTime-Glo MT Cell Viability Assay in HepG2 cells - 32 hour (AID 1224877). Further: nearly all actives have a fitted effect of over 55% in size. The essentials: (§5)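 Cell number in HepG2 cultures estimated from NanoLuc luminescence generated by metabolic reduction of a prosubstrate by living cells. The homogeneous, nonlytic format allowed repeated reads at 0, 8, 16, 24, 32 and 40 h of compound exposure.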
Assay [8] in a line: A CellTox Green Cytotoxicity Assay to monitor cytotoxicity in HepG2 cells - 24 hour (AID 1224878). Further: nearly all actives have a fitted effect of over 45% in size. Further: potency means the concentration at half of the fitted maximal effect. The essentials: as §4
The nature of assay [9]: A CellTox Green Cytotoxicity Assay to monitor cytotoxicity in HepG2 cells - 40 hour (AID 1224879). Further: nearly all actives have a fitted effect of over 40% in size. Further: potency means the concentration at half of the fitted maximal effect. In a few lines:
as §4

Assay [10] is described as follows: qHTS RealTime-Glo MT Cell Viability Assay in HEK293 cells - 0 hour (AID 1224880). In a few lines:
as §3

Assay [11] in a line: A CellTox Green Cytotoxicity Assay to monitor cytotoxicity in HEK293 cells - 32 hour (AID 1224881). Further: nearly all actives have a fitted effect of over 40% in size. In a few lines: as §1
Assay [12] in a line: A CellTox Green Cytotoxicity Assay to monitor cytotoxicity in HepG2 cells - 0 hour (AID 1224882). Further: nearly all actives have a fitted effect of over 35% in size. In a few lines: as §4
A short description of assay [13]: A CellTox Green Cytotoxicity Assay to monitor cytotoxicity in HepG2 cells - 32 hour (AID 1224883). Further: nearly all actives have a fitted effect of over 50% in size. Further: potency means the concentration at half of the fitted maximal effect. The essentials:
as §4

Assay [14] can be described thus: A CellTox Green Cytotoxicity Assay to monitor cytotoxicity in HEK293 cells - 8 hour (AID 1224884). Further: nearly all actives have a fitted effect of over 35% in size. The essentials: as §1
Assay [15] in a line: qHTS RealTime-Glo MT Cell Viability Assay in HepG2 cells - 16 hour (AID 1224885). Further: nearly all actives have a fitted effect of over 50% in size. In a few lines: as §5
Assay [16] in a line: qHTS RealTime-Glo MT Cell Viability Assay in HEK293 cells - 24 hour (AID 1224886). In a few lines: as §2
Assay [17] can be described thus: qHTS RealTime-Glo MT Cell Viability Assay in HEK293 cells - 8 hour (AID 1224887). The essentials:
as §3

A short description of assay [18]: A CellTox Green Cytotoxicity Assay to monitor cytotoxicity in HEK293 cells - 16 hour (AID 1224888). Further: nearly all actives have a fitted effect of over 35% in size. In a few lines:
as §1

Assay [19] is described as follows: qHTS RealTime-Glo MT Cell Viability Assay in HepG2 cells - 0 hour (AID 1224889). Further: nearly all actives have a fitted effect of over 50% in size. In a few lines: as §5
A short description of assay [20]: A CellTox Green Cytotoxicity Assay to monitor cytotoxicity in HepG2 cells - 8 hour (AID 1224890). Further: nearly all actives have a fitted effect of over 45% in size. In a few lines: as §4
On the % scale 0 is the no-effect control and ±100 the full control effect.

Regarding `NC(N)=NC(=O)c1nc(Cl)c(N)nc1N`, the Potency result in assay [1], in assay [2], in assay [5], in assay [6], in [7] and in [8] was “inactive” throughout. For the same compound, the Potency entry in assay [9], in [10], in assay [11], in [12], in assay [13] and in assay [14] was “inactive” in each case. Also, the Potency result in assay [15], in [16], in [17], in assay [18], in assay [19] and in assay [20] was “inactive” each time. In addition, the compound was classed as inactive in assay [3]. Moreover, in assay [4], the max response is -9.86% (inactive) and -7.01% (inactive) and -5.97% (inactive).
For the compound `CC(=O)NS(=O)(=O)c1ccc(N)cc1`, the Potency result in [1], in [2], in [5], in assay [6], in [7] and in assay [8] was “inactive” in each case. Also, the Potency entry in assay [9], in [10], in [11], in [12], in [13] and in [14] was “inactive” each time. For the same compound, the Potency result in assay [15], in assay [16], in assay [17], in [19] and in assay [20] was “inactive” in each case. Besides, in assay [3], the compound was classed as inactive. Besides, in assay [4], the max response is 9.67% (inactive) and 1.24% (inactive) and 4.39% (inactive).
For the compound `O=C1NC(=O)c2ccccc21`, the Potency entry in [1], in assay [2], in [5], in assay [6], in assay [7] and in assay [8] was “inactive” throughout. Besides, the Potency result in assay [9], in assay [10], in assay [11], in assay [12], in [13] and in assay [14] was “inactive” in each case. In addition, the Potency result in [15], in assay [16], in [17], in [18], in [19] and in [20] was “inactive” throughout. Also, the compound was called inactive in assay [3].
For the compound `Cc1ccc(O)cc1`, the Potency result in [1], in assay [2], in [5], in [6], in [7] and in [8] was “inactive” in each case. Also, the Potency entry in assay [9], in assay [10], in [11], in assay [12], in assay [13] and in assay [14] was “inactive” each time. Also, the Potency result in [15], in assay [16], in [17], in assay [18], in assay [19] and in assay [20] was “inactive” each time. Further, in [3], the result was inactive. For the same compound, the max response in [4] was 8.24% (inactive) [middle of 4 runs].
Consider `O=C(c1ccccc1)c1ccccc1`, for which the Potency entry in assay [1], in [2], in [5], in [6], in [7] and in assay [8] was “inactive” in each case. Besides, the Potency result in assay [9], in [10], in assay [11], in assay [12], in assay [13] and in assay [14] was “inactive” in each case. Further, the Potency result in [15], in assay [16], in assay [17], in [19] and in assay [20] was “inactive” each time. Besides, the call in assay [3] was inactive. The max response in assay [4] was -7.38% (inactive) and -0.339% (inactive) and 9.06% (inactive).
On to `CC(O)C(=O)O` (centres undefined), for which the Potency result in [1], in [2], in [5], in assay [6], in assay [7] and in assay [8] was “inactive” in each case. Besides, the Potency result in assay [9], in assay [10], in assay [11], in [12], in assay [13] and in assay [14] was “inactive” each time. Further, the Potency entry in assay [15], in [16], in [19] and in assay [20] was “inactive” each time. Also, in assay [3], the result was inactive. Also, in assay [4], the max response is 13.3% (inactive) and 7.35% (inactive) and 12.9% (inactive).
Take `CC(=O)Nc1nnc(S(N)(=O)=O)s1`: the Potency result in assay [1], in [2], in [5], in [6], in assay [7] and in assay [8] was “inactive” throughout. The Potency entry in [9], in [10], in [11], in assay [12], in assay [13] and in [14] was “inactive” throughout. For the same compound, the Potency result in assay [15], in assay [16], in assay [17], in assay [19] and in assay [20] was “inactive” throughout. In addition, in assay [3], the outcome was inactive. Besides, the max response in assay [4] is 3.91% (inactive) and 1.75% (inactive) and 9.79% (inactive).
For the compound `Cc1cn([C@H]2C[C@H](N=[N+]=[N-])[C@@H](CO)O2)c(=O)[nH]c1=O`, the Potency entry in [1], in assay [2], in assay [5], in assay [6], in assay [7] and in [8] was “inactive” in each case. Besides, the Potency result in assay [9], in assay [10], in [11], in assay [12], in assay [13] and in assay [14] was “inactive” in each case. Moreover, the Potency entry in [15], in assay [16], in assay [17], in [18], in [19] and in assay [20] was “inactive” in each case. Besides, the outcome in assay [3] was inactive.
For the compound `CCCNC(=O)NS(=O)(=O)c1ccc(Cl)cc1`, the Potency entry in [1], in assay [2], in assay [5], in assay [6], in assay [7] and in assay [8] was “inactive” in each case. In addition, the Potency entry in assay [9], in assay [10], in [11], in [12], in assay [13] and in assay [14] was “inactive” throughout. For the same compound, the Potency entry in assay [15], in [16], in [17], in assay [19] and in assay [20] was “inactive” throughout. Further, the compound was called inactive in [3]. In addition, the max response in assay [4] was 1.38% (inactive) and -0.751% (inactive) and 0.902% (inactive).
On to `O=S(=O)(O)NC1CCCCC1`, for which the Potency entry in assay [1], in assay [2], in assay [5], in assay [6], in [7] and in assay [8] was “inactive” each time. Besides, the Potency result in assay [9], in assay [10], in assay [11], in assay [12], in assay [13] and in assay [14] was “inactive” in each case. Besides, the Potency result in assay [15], in [16], in assay [18], in [19] and in assay [20] was “inactive” throughout. In addition, in assay [3], the result was inactive. Besides, the max response in assay [4] is 10.8% (inactive) and 12.2% (inactive) and -1.58% (inactive).
Take `NS(=O)(=O)c1cc(C(=O)O)c(NCc2ccco2)cc1Cl`: the Potency result in assay [1], in assay [2], in assay [5], in assay [7], in [10] and in [11] was “inactive” in each case. The Potency result in assay [12], in [14], in assay [15], in [16], in assay [19] and in assay [20] was “inactive” in each case. Besides, in assay [3], the call was inactive. The max response in [4] is -14.3% (inactive) and -0.726% (inactive) and 2.65% (inactive). For the same compound, the Potency was 22 µM (active) and inactive in assay [6]; 17.4 µM (active) and inactive in assay [8]; 19.6 µM (active) and inactive in assay [9]; 19.6 µM (active) and inactive in assay [13].
As for `Oc1ccc(/C=C/c2cc(O)cc(O)c2)cc1`, the Potency entry in [1], in [2], in assay [5], in [6], in assay [7] and in [8] was “inactive” each time. Also, the Potency entry in assay [10], in [11], in assay [12], in [14], in assay [15] and in [19] was “inactive” in each case. For the same compound, the Potency result in [20] was “inactive”. Moreover, in assay [3], the result was inactive. In assay [4], the Potency is 15.6 µM (active).
